TRPML1 blocker: qHTS for Inhibitors of the Human Mucolipin Transient Receptor Potential 1 (TRPML1); activity change, negative = inhibition, % (concentration not given with the values); TRPML1-inducible cells, Ca2+ dye fluorescence, FDSS; hits give low values; inhibition of EC80 agonist-evoked calcium signal; actives 0.02% (n = 390,000); Mucolipin-1 (Homo sapiens), Q9GZU1; in the data active = activity change below about -50%; inconclusive = between about -30% and that limit;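 note: stimulus is agonist 54-4 at its EC80 concentration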
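TRPML1-DL cells, Tet-induced overnight (~16 h, 37 °C) at 1,500 cells/well, were loaded with Ca8 no-wash dye plus quencher for 45-90 min at room temperature. Compounds were pinned during FDSS kinetic reading; agonist 54-4 at EC80 (4 uM final) then added.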
TRPV1 potentiator: HTS Assay for Compounds that Act as Potentiators of the Vanilloid Receptor 1; Transient receptor potential cation channel subfamily V member 1 (Homo sapiens), Q8NER1; TRPV1-expressing cells, Fluo-8 calcium influx, capsaicin EC20 potentiation; potentiation, % at 8.33 µM; actives 0.02% (n = 320,000); AID 540277, 2011; in the data active = potentiation above about 80%; inconclusive = between about 30% and that limit
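Fluo-8 calcium influx in TRPV1-expressing cells, kinetic read (ex 480/em 520 nm). Compound added and read 3 min for agonist activity, followed by capsaicin at EC20 final and 2 min further read for enhancement.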
A-T KAP1 phos: qHTS Assay for Identifying a Potential Treatment of Ataxia-Telangiectasia; F2112 A-T fibroblasts, KAP-1 phosphorylation AlphaLISA; neocarzinostatin DNA damage 30 min before lysis; Potency, µM (titrated, usually from 57.5 µM), most hits filed as activators; actives 0.19% (n = 320,000); AID 485349, 2010; note: nearly all actives have a fitted effect of over 45% in size
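ATM-like activity read as KAP-1 phosphorylation via AlphaLISA donor/acceptor antibody pairs after lysis and 6 hr at 25C. Cells were ATM-null patient fibroblasts (F2112, hTERT), dosed 60 min, then exposed to the DSB inducer NCS for 30 min.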
RGS4 inh: Inhibitors of Regulator of G Protein Signaling (RGS) 4: qHTS; AID 504845, 2011; Transcreener GDP fluorescence polarization, RGS4-accelerated GTP hydrolysis; actives 0.039% (n = 390,000); Regulator of G-protein signaling 4 (Homo sapiens), P49798; Potency, µM (series often up to 114 µM), actives largely listed as inhibitors; note: nearly all actives have a fitted effect of over 75% in size
Target sequence (P49798 whole entry, looked up): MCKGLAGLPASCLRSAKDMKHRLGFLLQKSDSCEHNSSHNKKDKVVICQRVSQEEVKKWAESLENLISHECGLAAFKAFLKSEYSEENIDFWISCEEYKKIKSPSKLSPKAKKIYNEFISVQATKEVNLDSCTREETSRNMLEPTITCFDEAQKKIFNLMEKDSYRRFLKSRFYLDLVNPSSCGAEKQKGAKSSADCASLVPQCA
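MLSMR compounds (23 nl, pin-transferred) preincubated 10 min at room temperature with a 500nM (2x) first reagent, then RGS4 at 900nM (2x) plus Transcreener GDP mix added; fluorescence polarization (620/688 nm) read before and after 90 min at 30 °C.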
TRPML1 ag: qHTS for Agonists of the Human Mucolipin Transient Receptor Potential 1 (TRPML1). Mucolipin-1 (Homo sapiens), Q9GZU1. AID 624414, 2012. actives 0.12% (n = 410,000). activation, % (no concentration beside the values). TRPML1-expressing cells, Ca2+ dye fluorescence, FDSS; in the data active = activation above about 50%; inconclusive = mostly about 30% to 49%
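Agonist activity was taken from a 110 s kinetic Ca2+ dye read on the FDSS after pinning compounds onto TRPML1-DL cells. The cells were seeded at 1,500/well with Tet inducer, incubated about 16 h, then dye-loaded at room temperature.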
TRPV1 ag: HTS Assay for Compounds that Act as Agonists of the Vanilloid Receptor 1 | Transient receptor potential cation channel subfamily V member 1 (Homo sapiens), Q8NER1 | TRPV1-expressing cells, Fluo-8 calcium influx, agonist mode | activation, % at 8.33 µM | actives 0.19% (n = 320,000) | AID 540275, 2011; in the data active = activation above about 80%; inconclusive = between about 30% and that limit
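TRPV1-expressing cells were cultured overnight at 35.5C and loaded with Fluo-8 calcium dye for 40 to 90 min at room temperature. After a 10 s baseline, compound was added and calcium influx was read kinetically for 3 min (ex 480/em 520 nm).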
Numbers stand for hits; ! = a repeat was not active; [ ] = another dose, or the depositor's remark. A selection: hits, their analogues and other compounds. The true share with any hit is near 0.5%. Unless noted, calls come from the whole dose curve; as a rule, active = well fitted curve in the direction sought with a large enough effect; inconclusive = small, poorly fitted or top-dose-only effect, or another doubt; inactive = no such curve, though single readings can be large; an effect the other way counts as inactive or inconclusive.

Screening CCOC(=O)N1CCN(Cc2nc(Cc3cccc(F)c3)no2)CC1 returned TRPML1 blocker inactive, TRPV1 potentiator inactive, A-T KAP1 phos inactive, RGS4 inh inactive, TRPML1 ag inactive and TRPV1 ag inactive.
`Cc1ccc2oc(C(=O)NCC3CCOCC3)c(C)c2c1` gave TRPML1 blocker inactive, TRPV1 potentiator inactive, A-T KAP1 phos inactive, RGS4 inh inactive, TRPML1 ag inactive and TRPV1 ag 84.
S=c1[nH]nc(-c2ccccn2)n1/N=C/c1ccc(Br)s1 was read as TRPML1 blocker inactive, TRPV1 potentiator inactive, A-T KAP1 phos inactive, RGS4 inh inconclusive, TRPML1 ag 78.3 and TRPV1 ag inactive.
`Cc1sc2ncnc(OCC(=O)N3CC(=O)Nc4ccccc43)c2c1C` gave TRPML1 blocker inactive, TRPV1 potentiator 95.9, A-T KAP1 phos inactive, RGS4 inh inactive, TRPML1 ag inactive and TRPV1 ag inactive.
`CCOC(=O)C1=C(O)C(=O)N(Cc2ccccc2)C1` gave TRPV1 potentiator inactive, A-T KAP1 phos 1.1µM, RGS4 inh inactive and TRPV1 ag inactive.
For NC(=O)CC(NC(=O)Cc1ccc(Br)cc1)c1ccc(NCCN2CCOCC2)c([N+](=O)[O-])c1 (stereo unspecified) the results were TRPML1 blocker inactive, TRPV1 potentiator inactive, A-T KAP1 phos inactive, RGS4 inh inactive, TRPML1 ag inactive and TRPV1 ag inactive.
Screening CCOC(=O)C1CN(Cc2ccccc2)C(=O)C1=O (stereo unspecified) returned TRPML1 blocker inactive, RGS4 inh inactive and TRPML1 ag inactive.
`Cc1coc2cc3oc(=O)c(CCC(=O)NCCCN4CCCC4=O)c(C)c3cc12` gave TRPML1 blocker inactive, TRPV1 potentiator inactive, A-T KAP1 phos inactive, RGS4 inh inactive, TRPML1 ag inactive and TRPV1 ag inactive.
For CCN(CC)C(=S)SSC(=S)N(CC)CC the results were TRPML1 blocker inactive, TRPV1 potentiator inactive, A-T KAP1 phos inactive, RGS4 inh 1.1µM!, TRPML1 ag inactive and TRPV1 ag inactive.
Screening CC(=O)Nc1sc(/C(C#N)=C\c2cccc(Cl)c2)nc1-c1ccc(C)cc1 returned TRPML1 blocker inactive, TRPV1 potentiator inactive, A-T KAP1 phos inactive, RGS4 inh inactive, TRPML1 ag 77 and TRPV1 ag inconclusive.
For C/C(CC(=O)Nc1cc(C)ccn1)=N\NC(=O)c1ccccc1C the results were TRPML1 blocker inactive, TRPV1 potentiator inactive, A-T KAP1 phos inactive, RGS4 inh inactive, TRPML1 ag 61 and TRPV1 ag inactive.
`CC1=CCCC(C)(C)C1/C=C/C(C)=N/NC(=O)c1ccncc1` (stereo unspecified) gave TRPML1 blocker inactive, TRPV1 potentiator inactive, A-T KAP1 phos inactive, RGS4 inh inactive, TRPML1 ag inactive and TRPV1 ag inconclusive.
`Cc1ccc(Cl)cc1NC(=O)CON=C(N)c1ccccc1` gave TRPML1 blocker inactive, TRPV1 potentiator inactive, A-T KAP1 phos inactive, RGS4 inh inactive, TRPML1 ag inactive and TRPV1 ag inactive.
COc1cc2c(C(=O)N3CCOCC3)c(CSc3ccccc3)n(C)c2cc1Br was read as TRPML1 blocker inactive, TRPV1 potentiator 102, A-T KAP1 phos inactive, RGS4 inh inactive[11.4 µM], TRPML1 ag inactive and TRPV1 ag inconclusive.
For CCOC(=O)c1cc(-c2cccs2)nc2c1c(C)nn2-c1ccccn1 the results were TRPML1 blocker inactive, TRPV1 potentiator inactive, A-T KAP1 phos inactive, RGS4 inh inactive, TRPML1 ag inactive and TRPV1 ag inconclusive.
COc1ccccc1S(=O)(=O)Nc1ccc(-c2nnc3n2CCCCC3)cc1 was read as TRPML1 blocker inactive, TRPV1 potentiator inactive, A-T KAP1 phos 3.5µM, RGS4 inh inactive, TRPML1 ag inactive and TRPV1 ag inactive.
For Cc1ccc(C2C(C#N)=C(N)SC(N)=C2C#N)cc1 the results were TRPML1 blocker inactive, TRPV1 potentiator inactive, A-T KAP1 phos inactive, RGS4 inh inactive, TRPML1 ag inactive and TRPV1 ag inactive.
`Cn1c(-c2ccccc2)nc2cnccc21` gave TRPV1 potentiator inactive, A-T KAP1 phos 20µM, RGS4 inh inactive[11.4 µM] and TRPV1 ag inactive.
`O=C(/C=C/c1ccc(F)cc1)Nc1ccc2[nH]c(=O)[nH]c2c1` gave TRPML1 blocker inactive, TRPV1 potentiator inactive, A-T KAP1 phos inactive, RGS4 inh inactive, TRPML1 ag inactive and TRPV1 ag 83.
`CCCN(CCC)Cc1cc(=O)oc2cc3c(cc12)CCC3` gave TRPML1 blocker inactive, TRPV1 potentiator inactive, A-T KAP1 phos inactive, RGS4 inh inactive, TRPML1 ag inactive and TRPV1 ag inconclusive.
Screening CS(=O)(=O)Nc1ccc([N+](=O)[O-])cc1OC1CCCCC1 returned RGS4 inh 8.4µM!.
Screening COC(=O)c1ccc(CSc2nnc3nc(C)cc(C)n23)cc1 returned TRPML1 blocker inactive, TRPV1 potentiator inactive, A-T KAP1 phos inactive, RGS4 inh inactive, TRPML1 ag inactive and TRPV1 ag inactive.
For COc1ccc(C(=O)Nc2ccc(-c3nnc4n3CCCCC4)cc2)cc1OC the results were TRPML1 blocker inactive, RGS4 inh inactive and TRPML1 ag inactive.
Screening C=C(C)Cn1c(SCC(=O)N/N=C/c2ccccc2OCC(=O)O)nnc1-c1ccc(Br)cc1 returned TRPML1 blocker inactive, TRPV1 potentiator inactive, A-T KAP1 phos 40µM, RGS4 inh inactive, TRPML1 ag inactive and TRPV1 ag inactive.
For COc1cc(/C=C/C(=O)CC(=O)/C=C/c2ccc(O)c(OC)c2)ccc1O the results were TRPML1 blocker inactive, TRPV1 potentiator inactive, A-T KAP1 phos inactive, RGS4 inh inactive, TRPML1 ag 55.2! and TRPV1 ag inconclusive.
Screening CCC(=C(c1ccc(O)cc1)c1ccc(OCCN(C)C)cc1)c1ccccc1 returned TRPML1 blocker inactive and TRPML1 ag inactive.
For Cc1nn(-c2ccccn2)c2nc(-c3cccs3)cc(C(=O)NCc3ccco3)c12 the results were TRPML1 blocker inactive, TRPV1 potentiator inactive, A-T KAP1 phos inactive, RGS4 inh inactive, TRPML1 ag inactive and TRPV1 ag 83.
